Here are results for one compound from PubChem BioAssay AID2284200 (EPA ToxCast).

The source made the active and inactive calls. How the source made its calls: active means hit-call score of the fitted dose curve at least 0.9, where 1 is the maximum; inactive means score below 0.9.

The assay in a line: ERF_TW_NR_rI2: Eurofins (ERF) Radioligand Binding LeadHunter Assay for rat Imidazoline I2 Central Antagonism. How it is done: ERF_TW_NR_rI2 is a biochemical, single-readout assay that uses extracted gene-proteins in a cell-free assay. Measurements were taken 0.5 hour after chemical dosing in a 96-well plate. See Imidazoline I2, Central Rat Binding (Antagonist Radioligand) Assay, Panlabs.ERF_TW_NR_rI2 is an assay component calculated from the ERF_TW_NR_rI2 assay. It is designed to measure radioligand binding using a type of binding reporter as detected by scintillation counting with radiometry technology.Data from the assay component ERF_TW_NR_rI2 was analyzed at the assay endpoint, ERF_TW_NR_rI2, in the positive analysis fitting direction relative to DMSO as the negative control and baseline of activity. Using a type of binding reporter, loss-of-signal activity can be used to understand changes in radioligand binding as they relate to gene NISCH (homolog). To generalize the intended target to other relatable targets, this assay endpoint is annotated to the oxidoreductase intended target family, where the subfamily is imidazoline receptor.
Brains (except cerebella) of male Wistar derived rats weighing 175 +/- 25 g are used to prepare imidazoline I2 receptors in modified Tris-HCl buffer pH 7.4. A 15 mg aliquot is incubated with 2 nM [3H] Idazoxan for 30 minutes at 25C. […] Membranes are filtered and washed, the filters are then counted to determine [3H] […]
With `COc1cc(CCC(=O)CC(=O)CCc2ccc(O)c(OC)c2)ccc1O`, the outcome was inactive.
